# Experimental data published in PubChem BioAssay AID720517 (National Center for Advancing Translational Sciences (NCATS), 2013).
# Results filed as inconclusive are left out. Unmarked numbers belong to inactive results. Calls follow the shape of the dose curve; as a rule, active = well fitted activation curve with a large enough effect; inconclusive = small, poorly fitted or top-dose-only effect; inactive = flat fitted curve, though single readings scatter.
# Experiment: qHTS for Inhibitors of Cell Surface uPA Generation: FP59 Counterscreen for Cherry-picked Compounds; also: 0% is about no effect
# Details: FP59 anthrax toxin cytotoxicity counterscreen, cells; series mostly up to 115 µM; activity (protection from FP59): at the top concentration
row,SMILES,activity (protection from FP59) [%]
1,CCOC(=O)[C@H]1[C@H]2COc3ccc(Br)cc3[C@@H]2N2C(=O)c3c(C)cc(C)cc3NC(=O)[C@@]12C,1.95
2,COc1ccc(Cc2nnc(NC(=O)Nc3ccc(F)cc3)s2)cc1,-0.209
3,COc1ccccc1CNC(=O)CCn1c(=O)oc2ccccc21,-1.54
4,CCOC(=O)Cc1csc(NC(=O)Nc2cccc(OC)c2)n1,-1.49
5,COC(=O)CCNS(=O)(=O)c1ccc2nsnc2c1,-1.4
6,Cc1cccc(N2C(=O)N3[C@H](c4ccc(F)cc4)[C@@H]4C(=O)N(C5CCCCC5)C(=O)[C@@H]4[C@]3(Cc3ccc(Cl)cc3)C2=O)c1,-1.01
7,COc1cccc(C(=O)NCC(c2ccco2)N2CCc3ccccc3C2)c1 (configuration not stated),-1.3
8,O=C(CSc1nncs1)NC(=O)NCc1ccco1,-1.2
9,OCC[C@@H]1C[C@H](O)[C@@H](O)[C@]2(OCCc3ccccc32)O1,-1.32
10,Cc1cccc(-c2nc(CS(=O)CC(=O)NCc3cccs3)c(C)o2)c1 (configuration not stated),-1.04
11,O=C(O)COc1ccccc1/C=N/NC(=O)CNC(=O)c1ccco1,-1.05
12,NC(=O)CC(NC(=O)Cc1cccc2ccccc12)c1ccc(N2CCC(Cc3ccccc3)CC2)c([N+](=O)[O-])c1 (configuration not stated),-1.17
13,Cc1ccc(S(=O)(=O)NC(=O)Nc2nccs2)cc1,-1.39
14,CCCCNC(=O)c1cc2c(-c3ccc(Cl)cc3)nn(C)c2s1,-1.37
15,COc1cc(CN2CCN(c3ncccn3)CC2)cc(OC)c1,-1.39
16,CC(C)(C)OC(=O)N(Cc1ccccc1)Cc1ccccc1OCc1cccc(NC(=O)C2CC2)c1,4.81
17,CC(=O)Oc1ccc(OC(C)=O)c(SCCCCCCl)c1,-1.46
18,CCn1c2ccccc2c2n[nH]c(=S)nc21,-1.35
19,CCOC(=O)c1ccccc1N=Cc1c(O)c2ccccc2oc1=O,-1.49
20,CCCNC(=O)COc1coc(CN2CCN(c3ccccc3OC)CC2)cc1=O,-1.39
21,Cc1ccc2cc(C=O)c(Cl)nc2c1,-1.35
22,CCOCCCn1c(SCC(=O)Nc2oc(C)c3c(C)n[nH]c(=O)c23)nc2ccccc2c1=O,-1.53
